Reference: ChEMBL document CHEMBL1961873, “Compounds: GSK PKIS; Assays: Nanosyn kinase panel” (2012)

Key:
[1] = molecular target: Mast/stem cell growth factor receptor Kit (Homo sapiens) (UniProt P10721); details: at 1 µM
[2] = tested on: Mast/stem cell growth factor receptor Kit (Homo sapiens), P10721 [D816V]; details: at 0.1 µM
[3] = tested on: Mast/stem cell growth factor receptor Kit (Homo sapiens), P10721 [D816V]; details: at 1 µM
[4] = tested on: Mast/stem cell growth factor receptor Kit (Homo sapiens), P10721 [T670I]; details: at 0.1 µM
Sequence of Mast/stem cell growth factor receptor Kit (Homo sapiens), P10721 [T670I] (P10721 whole entry T670I): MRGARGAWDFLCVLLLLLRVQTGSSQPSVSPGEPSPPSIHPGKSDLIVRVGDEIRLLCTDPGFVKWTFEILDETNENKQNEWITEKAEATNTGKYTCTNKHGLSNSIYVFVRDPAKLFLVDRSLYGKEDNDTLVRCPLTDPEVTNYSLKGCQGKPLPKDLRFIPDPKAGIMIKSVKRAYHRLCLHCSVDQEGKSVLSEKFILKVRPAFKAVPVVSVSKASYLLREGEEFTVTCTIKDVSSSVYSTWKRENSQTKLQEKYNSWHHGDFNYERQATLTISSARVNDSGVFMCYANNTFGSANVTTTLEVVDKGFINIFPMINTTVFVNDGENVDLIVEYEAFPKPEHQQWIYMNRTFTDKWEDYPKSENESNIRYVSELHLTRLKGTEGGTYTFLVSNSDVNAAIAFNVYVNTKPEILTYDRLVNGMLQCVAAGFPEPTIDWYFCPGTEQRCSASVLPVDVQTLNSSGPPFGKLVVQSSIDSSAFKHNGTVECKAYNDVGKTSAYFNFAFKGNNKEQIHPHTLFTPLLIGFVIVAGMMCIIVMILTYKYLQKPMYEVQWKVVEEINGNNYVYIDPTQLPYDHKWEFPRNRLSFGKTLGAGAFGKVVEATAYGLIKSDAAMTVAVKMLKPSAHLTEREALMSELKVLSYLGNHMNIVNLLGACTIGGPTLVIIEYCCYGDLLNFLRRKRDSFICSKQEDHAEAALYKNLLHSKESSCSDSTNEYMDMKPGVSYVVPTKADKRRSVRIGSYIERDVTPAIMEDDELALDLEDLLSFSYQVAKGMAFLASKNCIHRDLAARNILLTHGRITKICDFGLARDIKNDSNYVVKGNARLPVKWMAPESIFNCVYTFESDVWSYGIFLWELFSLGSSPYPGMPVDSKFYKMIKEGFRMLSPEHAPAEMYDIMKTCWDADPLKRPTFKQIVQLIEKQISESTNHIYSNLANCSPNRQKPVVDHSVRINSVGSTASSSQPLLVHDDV

[5] = tested on: Mast/stem cell growth factor receptor Kit (Homo sapiens), P10721 [T670I]; details: at 1 µM
[6] = tested on: Mast/stem cell growth factor receptor Kit (Homo sapiens), P10721 [V560G]; details: at 0.1 µM
Sequence of Mast/stem cell growth factor receptor Kit (Homo sapiens), P10721 [V560G] (P10721 whole entry V560G): as the sequence (P10721 whole entry T670I) above, with V560G, I670T counted along it

[7] = tested on: Mast/stem cell growth factor receptor Kit (Homo sapiens), P10721 [V560G]; details: at 1 µM
[8] = molecular target: Tyrosine-protein kinase Lck (Homo sapiens) (UniProt P06239); details: at 0.1 µM
Sequence of Tyrosine-protein kinase Lck (Homo sapiens) (P06239 2-509 limits assumed): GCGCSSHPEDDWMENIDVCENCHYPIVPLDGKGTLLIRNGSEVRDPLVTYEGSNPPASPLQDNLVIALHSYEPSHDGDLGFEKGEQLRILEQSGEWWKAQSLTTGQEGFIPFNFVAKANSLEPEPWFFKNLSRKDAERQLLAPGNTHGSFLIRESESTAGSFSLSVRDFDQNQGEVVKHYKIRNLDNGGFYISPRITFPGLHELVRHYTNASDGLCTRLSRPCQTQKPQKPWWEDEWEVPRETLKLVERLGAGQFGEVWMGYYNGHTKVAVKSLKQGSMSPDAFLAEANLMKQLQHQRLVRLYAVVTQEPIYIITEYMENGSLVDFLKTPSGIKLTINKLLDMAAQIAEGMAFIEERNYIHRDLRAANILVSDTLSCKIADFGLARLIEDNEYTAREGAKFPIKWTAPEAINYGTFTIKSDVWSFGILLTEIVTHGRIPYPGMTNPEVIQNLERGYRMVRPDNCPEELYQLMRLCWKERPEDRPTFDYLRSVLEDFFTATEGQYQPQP

[9] = molecular target: Tyrosine-protein kinase Lck (Homo sapiens) (UniProt P06239); details: at 1 µM
[10] = molecular target: Leukocyte tyrosine kinase receptor (Homo sapiens) (UniProt P29376); details: at 0.1 µM
Sequence of Leukocyte tyrosine kinase receptor (Homo sapiens) (P29376 whole entry): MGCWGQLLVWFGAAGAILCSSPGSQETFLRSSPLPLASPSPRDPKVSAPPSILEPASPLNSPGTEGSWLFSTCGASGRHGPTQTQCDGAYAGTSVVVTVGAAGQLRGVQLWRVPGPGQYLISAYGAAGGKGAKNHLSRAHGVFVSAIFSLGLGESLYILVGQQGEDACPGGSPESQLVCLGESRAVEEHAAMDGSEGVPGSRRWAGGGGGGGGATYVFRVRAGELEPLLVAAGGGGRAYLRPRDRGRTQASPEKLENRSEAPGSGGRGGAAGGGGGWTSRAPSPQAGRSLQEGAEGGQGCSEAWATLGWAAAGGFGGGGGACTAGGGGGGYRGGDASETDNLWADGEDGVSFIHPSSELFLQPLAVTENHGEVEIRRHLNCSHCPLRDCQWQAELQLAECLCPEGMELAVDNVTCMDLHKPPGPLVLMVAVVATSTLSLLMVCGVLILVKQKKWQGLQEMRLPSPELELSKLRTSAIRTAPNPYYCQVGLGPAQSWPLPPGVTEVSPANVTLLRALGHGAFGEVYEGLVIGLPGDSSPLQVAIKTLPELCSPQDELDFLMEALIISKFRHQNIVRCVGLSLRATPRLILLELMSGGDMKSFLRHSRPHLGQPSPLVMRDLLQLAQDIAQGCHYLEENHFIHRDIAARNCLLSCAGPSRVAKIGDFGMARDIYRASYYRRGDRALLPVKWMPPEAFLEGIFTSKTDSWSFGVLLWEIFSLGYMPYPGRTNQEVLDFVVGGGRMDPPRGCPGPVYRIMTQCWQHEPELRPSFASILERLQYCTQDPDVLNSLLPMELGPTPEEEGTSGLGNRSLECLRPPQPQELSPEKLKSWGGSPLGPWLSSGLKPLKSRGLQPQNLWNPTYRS

[11] = molecular target: Leukocyte tyrosine kinase receptor (Homo sapiens) (UniProt P29376); details: at 1 µM
[12] = molecular target: Tyrosine-protein kinase Lyn (Homo sapiens) (UniProt P07948); details: at 0.1 µM
Sequence of Tyrosine-protein kinase Lyn (Homo sapiens) (P07948 2-512 limits assumed): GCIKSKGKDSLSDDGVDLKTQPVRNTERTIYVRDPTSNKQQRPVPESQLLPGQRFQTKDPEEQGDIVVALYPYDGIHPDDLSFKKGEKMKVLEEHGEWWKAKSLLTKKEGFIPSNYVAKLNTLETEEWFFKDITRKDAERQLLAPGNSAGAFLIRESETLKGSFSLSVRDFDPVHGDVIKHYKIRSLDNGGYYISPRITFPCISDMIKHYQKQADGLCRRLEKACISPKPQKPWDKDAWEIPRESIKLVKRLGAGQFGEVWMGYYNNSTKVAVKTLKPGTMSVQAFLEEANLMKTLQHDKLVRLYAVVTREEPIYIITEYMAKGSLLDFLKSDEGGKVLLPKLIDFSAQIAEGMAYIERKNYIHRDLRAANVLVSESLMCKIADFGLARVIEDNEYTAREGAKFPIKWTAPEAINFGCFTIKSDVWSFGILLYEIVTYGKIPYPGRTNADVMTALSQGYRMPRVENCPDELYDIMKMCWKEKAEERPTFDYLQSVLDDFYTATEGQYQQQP

[13] = molecular target: Tyrosine-protein kinase Lyn (Homo sapiens) (UniProt P07948); details: at 1 µM
[14] = molecular target: Tyrosine-protein kinase Lyn (Homo sapiens) (UniProt P07948); details: at 0.1 µM; remark: listed apart in the source
[15] = molecular target: Tyrosine-protein kinase Lyn (Homo sapiens) (UniProt P07948); details: at 1 µM; remark: listed apart in the source
[16] = molecular target: T1, Tyrosine-protein kinase Mer (Homo sapiens) (UniProt Q12866); details: at 0.1 µM
T1 sequence (whole entry): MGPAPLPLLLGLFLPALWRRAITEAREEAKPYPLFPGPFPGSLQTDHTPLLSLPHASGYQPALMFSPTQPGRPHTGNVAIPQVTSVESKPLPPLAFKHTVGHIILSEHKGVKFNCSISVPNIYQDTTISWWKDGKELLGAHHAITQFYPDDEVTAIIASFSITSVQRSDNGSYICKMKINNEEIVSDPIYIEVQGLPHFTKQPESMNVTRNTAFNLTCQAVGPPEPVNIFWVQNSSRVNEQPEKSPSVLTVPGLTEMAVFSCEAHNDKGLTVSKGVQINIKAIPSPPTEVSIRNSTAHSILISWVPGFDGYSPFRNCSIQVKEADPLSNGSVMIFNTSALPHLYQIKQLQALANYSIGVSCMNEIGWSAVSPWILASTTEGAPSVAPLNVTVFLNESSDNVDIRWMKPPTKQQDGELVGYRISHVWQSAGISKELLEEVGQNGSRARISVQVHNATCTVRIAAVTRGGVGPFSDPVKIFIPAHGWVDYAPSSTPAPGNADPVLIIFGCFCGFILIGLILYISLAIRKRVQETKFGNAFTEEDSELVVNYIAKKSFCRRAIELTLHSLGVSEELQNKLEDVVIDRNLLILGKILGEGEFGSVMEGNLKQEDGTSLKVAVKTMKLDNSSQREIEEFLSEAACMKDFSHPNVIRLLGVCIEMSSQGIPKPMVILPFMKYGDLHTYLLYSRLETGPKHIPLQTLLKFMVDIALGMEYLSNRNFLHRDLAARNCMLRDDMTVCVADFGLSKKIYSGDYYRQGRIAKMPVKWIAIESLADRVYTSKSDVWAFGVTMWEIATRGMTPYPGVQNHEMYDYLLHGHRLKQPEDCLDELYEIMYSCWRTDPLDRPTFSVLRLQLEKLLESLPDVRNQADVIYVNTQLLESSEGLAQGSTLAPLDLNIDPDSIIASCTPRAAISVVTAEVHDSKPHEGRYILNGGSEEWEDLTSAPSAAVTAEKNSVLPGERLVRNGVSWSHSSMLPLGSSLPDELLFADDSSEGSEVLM

[17] = molecular target: T1, Tyrosine-protein kinase Mer (Homo sapiens); details: at 1 µM
[18] = molecular target: Hepatocyte growth factor receptor (Homo sapiens) (UniProt P08581); details: at 0.1 µM
Sequence of Hepatocyte growth factor receptor (Homo sapiens) (P08581 whole entry): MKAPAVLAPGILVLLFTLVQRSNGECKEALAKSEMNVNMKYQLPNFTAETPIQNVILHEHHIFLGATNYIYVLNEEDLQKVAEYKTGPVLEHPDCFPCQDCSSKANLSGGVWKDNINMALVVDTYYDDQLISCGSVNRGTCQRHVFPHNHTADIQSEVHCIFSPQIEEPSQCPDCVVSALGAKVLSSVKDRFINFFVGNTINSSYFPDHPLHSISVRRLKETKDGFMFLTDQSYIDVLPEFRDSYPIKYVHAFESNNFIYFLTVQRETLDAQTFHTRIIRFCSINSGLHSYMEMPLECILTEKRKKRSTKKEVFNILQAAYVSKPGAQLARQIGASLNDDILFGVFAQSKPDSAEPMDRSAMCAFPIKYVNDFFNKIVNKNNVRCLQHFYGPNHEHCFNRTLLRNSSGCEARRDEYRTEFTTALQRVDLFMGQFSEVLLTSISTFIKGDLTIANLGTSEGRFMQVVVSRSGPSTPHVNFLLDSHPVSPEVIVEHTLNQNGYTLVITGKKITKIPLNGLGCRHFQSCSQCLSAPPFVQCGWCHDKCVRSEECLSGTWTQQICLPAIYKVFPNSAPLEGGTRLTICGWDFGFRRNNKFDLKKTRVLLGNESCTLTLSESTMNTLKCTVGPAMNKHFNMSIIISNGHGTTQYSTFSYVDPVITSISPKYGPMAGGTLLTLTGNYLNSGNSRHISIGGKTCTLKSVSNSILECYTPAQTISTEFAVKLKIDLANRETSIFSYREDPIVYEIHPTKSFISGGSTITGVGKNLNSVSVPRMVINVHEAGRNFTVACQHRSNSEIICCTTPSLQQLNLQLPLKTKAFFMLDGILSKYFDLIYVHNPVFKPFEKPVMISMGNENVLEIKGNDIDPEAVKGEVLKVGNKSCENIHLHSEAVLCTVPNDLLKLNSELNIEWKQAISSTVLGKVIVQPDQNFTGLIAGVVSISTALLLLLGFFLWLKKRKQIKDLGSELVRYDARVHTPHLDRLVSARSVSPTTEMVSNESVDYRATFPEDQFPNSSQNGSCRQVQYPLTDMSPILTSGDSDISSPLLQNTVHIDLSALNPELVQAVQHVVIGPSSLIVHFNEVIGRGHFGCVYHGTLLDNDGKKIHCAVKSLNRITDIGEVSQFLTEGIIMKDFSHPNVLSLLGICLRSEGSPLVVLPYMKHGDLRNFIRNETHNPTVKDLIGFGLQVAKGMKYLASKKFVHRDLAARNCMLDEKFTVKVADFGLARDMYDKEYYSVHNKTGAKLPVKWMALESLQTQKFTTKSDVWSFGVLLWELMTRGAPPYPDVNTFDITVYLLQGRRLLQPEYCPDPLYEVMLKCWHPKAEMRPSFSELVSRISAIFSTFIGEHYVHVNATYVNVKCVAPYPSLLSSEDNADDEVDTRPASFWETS

[19] = molecular target: Hepatocyte growth factor receptor (Homo sapiens) (UniProt P08581); details: at 1 µM
[20] = molecular target: T2, Muscle, skeletal receptor tyrosine-protein kinase (Homo sapiens) (UniProt O15146); details: at 0.1 µM;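 note: values are mean inhibition of MuSK from the GSK PKIS kinase screening panel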
T2 sequence (whole entry): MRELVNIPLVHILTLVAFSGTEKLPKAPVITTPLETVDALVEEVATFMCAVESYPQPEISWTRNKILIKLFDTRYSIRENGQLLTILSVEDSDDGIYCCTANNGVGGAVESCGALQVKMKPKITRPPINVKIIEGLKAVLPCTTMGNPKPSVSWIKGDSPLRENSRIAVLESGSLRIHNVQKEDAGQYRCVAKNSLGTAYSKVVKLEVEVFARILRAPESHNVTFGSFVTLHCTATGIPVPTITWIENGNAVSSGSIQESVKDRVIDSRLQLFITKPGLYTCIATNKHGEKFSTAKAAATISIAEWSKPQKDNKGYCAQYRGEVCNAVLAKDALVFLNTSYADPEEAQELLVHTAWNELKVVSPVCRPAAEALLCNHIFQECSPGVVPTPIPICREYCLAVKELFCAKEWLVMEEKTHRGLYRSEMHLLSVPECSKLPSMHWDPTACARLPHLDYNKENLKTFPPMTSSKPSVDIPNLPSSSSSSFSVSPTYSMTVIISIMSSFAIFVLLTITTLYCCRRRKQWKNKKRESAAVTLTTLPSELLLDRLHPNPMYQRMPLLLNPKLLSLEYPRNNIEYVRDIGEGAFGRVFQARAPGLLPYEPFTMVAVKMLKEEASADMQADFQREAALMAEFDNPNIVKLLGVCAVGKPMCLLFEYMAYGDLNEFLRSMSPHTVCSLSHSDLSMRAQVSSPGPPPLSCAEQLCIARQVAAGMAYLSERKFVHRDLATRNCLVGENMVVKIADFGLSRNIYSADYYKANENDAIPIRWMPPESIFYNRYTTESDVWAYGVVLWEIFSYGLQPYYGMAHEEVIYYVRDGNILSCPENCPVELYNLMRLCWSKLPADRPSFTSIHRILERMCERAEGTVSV

Sequence of Mast/stem cell growth factor receptor Kit (Homo sapiens), P10721 [D816V] (P10721 whole entry D816V): as the sequence (P10721 whole entry T670I) above, with I670T, D816V counted along it
Sequence of Mast/stem cell growth factor receptor Kit (Homo sapiens) (P10721 whole entry): as the sequence (P10721 whole entry T670I) above, with I670T counted along it

| Compound | inhibition [1] [%] | inhibition [2] [%] | inhibition [3] [%] | inhibition [4] [%] | inhibition [5] [%] | inhibition [6] [%] | inhibition [7] [%] | inhibition [8] [%] | inhibition [9] [%] | inhibition [10] [%] | inhibition [11] [%] | inhibition [12] [%] | inhibition [13] [%] | inhibition [14] [%] | inhibition [15] [%] | inhibition [16] [%] | inhibition [17] [%] | inhibition [18] [%] | inhibition [19] [%] | inhibition [20] [%] |
| --- | --- | --- | --- | --- | --- | --- | --- | --- | --- | --- | --- | --- | --- | --- | --- | --- | --- | --- | --- | --- |
| [O-][S+]1CCN(Cc2ccc(-c3ccc4ncnc(Nc5ccc(OCc6ccccc6)c(Cl)c5)c4c3)o2)CC1 | 0.65 | -2.21 | -2.37 | 4.79 | 4.66 | -1.31 | -1.84 | 1.46 | 5.8 | 2.41 | 7.75 | 1.18 | 6.07 | -1.3 | 3.42 | 7.08 | 48.2 | 3.11 | 5.04 | 1.43 |
| NC(=O)c1sc(-n2cnc3ccccc32)cc1OCc1ccccc1Br | 5.34 | 2.22 | 4.99 | 1.31 | 4.08 | -5.3 | -0.34 | 3.94 | 5.49 | 4.25 | 6.11 | 4.01 | 6.01 | 1.96 | 3.34 | 1.26 | 2.98 | 3.2 | 6.5 | 3.93 |
| COC(=O)Nc1nc2cc(Oc3ccc(NC(=O)Nc4cccc(Br)c4)cc3)ccc2[nH]1 | 100 | 2.97 | 4.47 | 33 | 56.8 | 69.5 | 86.4 | 5 | 10.5 | 3.48 | 3.57 | 9.62 | 15.2 | 7.97 | 13.8 | 1.37 | 3.46 | 3.78 | 6.03 | 22.3 |
| COC(=O)c1ccc2c(c1)C(=Cc1cc(Br)c(O)c(Br)c1)C(=O)N2 | 16.2 | -0.82 | 4.08 | 2 | 2.74 | -3.35 | 0.2 | 5.24 | 15.3 | 6.76 | 34 | 3.81 | 17.1 | 2.84 | 12.9 | 1.09 | 2.17 | 2.4 | 8.25 | 3 |
| Oc1cccc(-c2nc(-c3ccccc3)[nH]c2-c2ccncc2)c1 | 8.38 | -0.23 | 6.52 | 2.52 | 3.34 | 1.61 | 3.96 | 4.47 | 17.7 | 3.98 | 7.05 | 9.9 | 31.3 | 6.99 | 25.4 | 1.35 | 6.42 | 6.73 | 11.1 | 4.05 |
| NS(=O)(=O)c1ccc(N/N=C2\C(=O)Nc3ccc(Cl)cc32)cc1 | 89.8 | 1.33 | 3.24 | 5.37 | 41.2 | 2.89 | 30.3 | 1.35 | 3.7 | 3.2 | 4.81 | 4.69 | 8.22 | 1.56 | 6.78 | 1.61 | 1.21 | 7.96 | 7.49 | 4.35 |
| FC(F)(F)c1ccc(-c2nn3ncccc3c2-c2ccnc(Nc3ccc4c(c3)OCCO4)n2)cc1 | 41.4 | -0.4 | 4.93 | 0.89 | 6.31 | 9.1 | 21.1 | 6.41 | 42.5 | 1.18 | 3.42 | 6.84 | 37.1 | 4.96 | 30.8 | 7.37 | 8.55 | 5.94 | 12.1 | 7.57 |
| Cc1ccc(NC(=O)CC2CC2)cc1-c1ccc(C(=O)NCC2CC2)cc1 | 5.34 | 4 | 3.9 | 2.39 | 3.24 | 1.38 | 2.75 | 1.18 | 3.82 | 4.18 | 4.25 | 6.32 | 7.19 | 4.03 | 6.24 | 0.96 | 1.85 | 7.51 | 9 | 2.1 |
| Nc1nccc(-c2c(-c3ccc(F)cc3)nn3cc(C(F)(F)F)ccc23)n1 | 1.1 | 1.51 | -0.82 | -0.08 | -0.07 | 1.43 | 0.2 | 2.62 | 4.27 | 1.83 | 2.62 | 1.67 | 2.06 | 1.33 | 2.59 | -0.89 | 0.12 | 2.79 | 0.01 | -1.22 |
| CN(C)C(=O)O[C@@H]1CN[C@@H](C#Cc2cc3ncnc(Nc4ccc(OCc5cccc(F)c5)c(Cl)c4)c3s2)C1 | -0.23 | 1.36 | -2.75 | -2.12 | -2.74 | 0.19 | 4.14 | 1.89 | 5.66 | 0.9 | 0.68 | 0.77 | 2.73 | 0.28 | 1.62 | -0.95 | 2.89 | 5.31 | 0.32 | -0.25 |
| OCc1ccc(-c2nc(-c3ccccn3)c(-c3ccc4c(c3)OCO4)[nH]2)cc1 | 3.32 | 4.26 | 1.86 | 3.18 | 0.71 | -1.45 | 2.83 | 4.57 | 6.53 | 3.45 | 4.28 | 6.03 | 6.58 | 3.09 | 3.31 | 0.75 | 1.08 | 11.7 | 8.92 | 3.11 |
| COC(=O)c1cncc(/C=C/c2c(C)cc(O)cc2C)c1 | 83.5 | 4.37 | 7.02 | 2.73 | 0.94 | 4.65 | 41.8 | 5.78 | 30.5 | 3.77 | 4.87 | 12.3 | 46.2 | 7.81 | 41.9 | 0.09 | 2.53 | 1.79 | 11.5 | 2.48 |
| Cc1cc(Cl)cc2c1NC(=O)C2=NNc1ccc(S(N)(=O)=O)cc1 | 12.9 | 4.18 | -3.52 | 2.4 | 3.29 | 2.2 | 7.35 | 1.9 | 1.89 | 2.82 | 2.25 | 3.74 | 4.11 | 2.32 | 4.84 | 0.38 | 0.48 | -0.26 | 5.08 | 2.21 |
